The values that follow come from PubChem BioAssay AID938 (National Center for Advancing Translational Sciences (NCATS), 2007).

Several values for one entry are separate records, joined by “and”; a condition that tells them apart may be missing. Equal entries are not always repeated. In all, about 73,000 compounds went through this assay and about 1,800 (2.5%) were called active. Inconclusive results (about 13%) are left out. What follows is part of a selection rich in actives, with near analogues and random picks from the rest. A call without a number means that no potency is given here. A number with no mark means an inactive call. Calls follow the shape of the dose curve; as a rule, active = well fitted activation curve with a large enough effect; inconclusive = small, poorly fitted or top-dose-only effect; inactive = no such curve, though single readings can be large or run the other way.
Potency is read from the fitted curve at half-maximal effect.

The experiment is described as follows: qHTS Assay for Agonists of the Thyroid Stimulating Hormone Receptor: Activators of Intracellular cAMP Concentrations in Parental HEK 293. Also: nearly all actives have a fitted effect of over 55% in size. Particulars: parental HEK293 CNG cAMP sensor, membrane potential fluorescence; series mostly up to 57.1 µM. The text has this:
NIH Chemical Genomics Center [NCGC]
NIH Molecular Libraries Screening Centers Network [MLSCN]
PI Name: Dr. Marvin Gershengorn
This cell based assay utilized a cyclic nucleotide gated ion channel (CNG) as a biosensor for cAMP induction. HEK 293 cells stably expressing the modified CNG were purchased from BD biosciences (http://www.atto.com/products/actone/features_benefits.shtml) . Stimulation of cAMP production causes the CNG to open and subsequent membrane depolarization to occur. A fluorescent membrane potential dye (BD biosciences) was utilized to detect cAMP stimulation in cells.
The cells were maintained in DMEM medium (Invitrogen) containing 10 % FBS (Hyclone), 100 units/ml Penicillin, 100 ug/ml Streptomycin (Invitrogen), and 250 ug/ml Geneticin (Invitrogen) and 1 ug/ml Puromycin (Invitrogen) at 37C in 5% CO2. This assay was used as a counterscreen to "qHTS Assay for Agonists of the Thyroid Stimulating Hormone Receptor", to control for compounds signaling through endogenous receptors and other targets of HEK 293 cells.
NCGC Assay Protocol Summary:
High Throughput Screening. Freshly passaged cells were dispensed into 1536-well assay plates at 4 ul/well in DMEM containing phenol red (Invitrogen), 10% FCS (Hyclone), and 100 units/ml Penicillin, 100 ug/ml Streptomycin (Invitrogen) and incubated at 37 C with 5% CO2 for 20 to 36 hrs before the robotic screening. The screen was initiated by addition of 4 ul/well membrane potential dye containing 100 uM RO 20-1724 (Sigma Aldrich), followed by 60 min incubation at room temperature to allow for dye equilibration across the cell membrane. 23 nl/well compound or control was then added to the assay plates, which were incubated for additional 30 min before reading a Envision fluorescence plate reader (Perkin Elmer) in bottom-read mode for fluorescence intensity (emission at 590 nm).
Keywords: cAMP, CNG Ion Channel, quantitative high throughput screening, qHTS, HTS, probe identification, CNG, cAMP, cyclic nucleotide gated ion channel PubChem
Background: Quantitative high-throughput screening tests each substance at several concentrations.
On to `Cc1nc2nc[nH]n2c(=O)c1NC(=O)c1cccc(OCC(C)C)c1`, for which the Potency entry is “inactive”.
With `CC1(C)CC(=O)C=C(NCCCNC2CCCCC2)C1`, the Potency entry is “inactive”.
`CCc1ccc(NC(=O)CSc2nc3ccccc3c(=O)n2CCN2CCOCC2)cc1`: the Potency is 31.6 µM (active).
In the case of `COc1ccc(CN2CC(C(=O)NCCN3CCN(c4ccccc4F)CC3)CC2=O)cc1` (stereo not drawn), the Potency result was “inactive”.
Consider `c1ccc(COc2nsnc2N2CCOCC2)cc1`, for which the Potency entry was “inactive”.
As for `C=CCOC(=O)C(C(C)=O)C(NC(=O)OC)c1ccccc1` (stereo not drawn), the activation was 4.24% [at 11.4 µM].
As to `CCOC(=O)N1CCC(O)(c2cc(C)c(C)cc2C)CC1`, the Potency result is “inactive”.
On to `Fc1ccc(-c2nnc(CSc3nnc(-c4ccc5c(c4)OCO5)o3)o2)cc1`, for which the Potency was 25.1 µM (active).
Take `COc1ccccc1C(=O)C(O)c1ccccc1OC` (stereo not drawn): the Potency result was “inactive”.
`O=C(c1cccc(F)c1)N1CCC2(CC1)CCN(c1ccccc1)CC2`: the Potency entry was “inactive”.
Take `COCCn1c(C)cc(C(=O)CSc2ncnc3sc4c(c23)CCC4)c1C`: the Potency entry is “inactive”.
Consider `c1ccc(CSc2nnc(-c3ccco3)c(-c3ccco3)n2)cc1`, for which the Potency entry was “inactive”.
In the case of `CCCn1c(C)nc2c(NCCCCN(CC)CC)nc(C)nc21`, the Potency result is “inactive”.
Regarding `O=C(c1cnccn1)N1CCC2(CCN(Cc3cc(C(F)(F)F)cc(C(F)(F)F)c3)CC2)CC1`, the Potency entry was “inactive”.
For the compound `COc1nc(OC)nc(N(C)CCO)n1`, the Potency entry was “inactive”.
Take `COc1ccc(N2CCN(C3CC(=O)N(c4ccc5c(c4)OCCO5)C3=O)CC2)cc1` (stereo not drawn): the Potency result is “inactive”.
Regarding `COc1cccc([C@H](O)Cn2cc(-c3ccc(CON=C(C)C)cc3)nn2)c1`, the activation is 14.1% [at 11.4 µM].
Turning to `CO[C@H]1COC(=O)[C@@H](OCc2ccccc2)/C=C\[C@H](C)[C@@H](OC)COC(=O)[C@H](OCc2ccccc2)/C=C\[C@@H]1C`, the activation is -2.98% [at 11.4 µM].
With `CNc1nc(-c2ccccc2OC)nc2ccccc12`, the Potency result is “inactive”.
Same read-out and setting: the same measure for `O=C(NCc1ccco1)c1nc(-c2ccccc2)n(-c2ccccc2)n1`: “inactive”; for `O=C(c1csnn1)N1CCC[C@@]2(CCN(Cc3nccs3)C2)C1`: 3.98 µM (active).
As for `O=C(CSc1nnc(-c2ccco2)n1CC1CCCO1)c1ccccc1` (stereo not drawn), the Potency result is “inactive”.
Same read-out and setting: as for `CC1CN(C2CCCCC2)c2nc3c(c(=O)n(C)c(=O)n3C)n2C1` (stereo not drawn), the entry is “inactive”; as for `CCOC(=O)c1[nH]c2c(c1C)C(=O)CC(c1ccc(N(C)C)cc1)C2` (stereo not drawn), “inactive”; as for `COC(=O)[C@@]1(Cc2ccccc2)[C@H]2c3cc(C(=O)N4CCCC4)n(Cc4ccc(C)o4)c3C[C@H]2CN1C(=O)c1ccccc1`, 1.58 µM (active).
As for `CCOC(=O)c1ccc(NC(=O)CS(=O)(=O)c2cn(CC)c3ccccc23)cc1`, the Potency result was “inactive”.
Consider `Cn1c2c(c(=O)n(C)c1=O)CN(Cc1ccco1)CN2`, for which the Potency result is “inactive”.
Turning to `COC(=O)[C@H](C)[C@H]1C[C@]1(C)[C@H](NC(=O)OCc1ccccc1)c1ccccc1`, the Potency was 2 µM (active).
Consider `CO[C@@H]1COC(=O)[C@H](Cc2ccccc2)NC(=O)C/C=C\[C@@H](C)[C@H](OC)COC(=O)[C@@H](C)NC(=O)C/C=C\[C@H]1C`, for which the activation is 8.45% [at 11.4 µM] and -4.16% [at 11.4 µM].
As for `CCOc1cccc(-c2nnc3sc(COc4ccc(OC)cc4)nn23)c1`, the Potency was 31.6 µM (active).
Regarding `CCN1CCCC1CNc1ncnc2c1[nH]c1ccc(F)cc12` (stereo not drawn), the Potency entry is “inactive”.
Same read-out and setting: the same measure for `O=C(NCc1ccco1)c1cccn2c(=O)c3cc(Br)ccc3nc12`: “inactive”.
Same read-out and setting: as for `COc1ccc(C2C(C(=O)Nc3ccccc3OC)=C(C)Nc3nnnn32)c(OC)c1` (stereo not drawn), the entry is “inactive”.
Consider `CC1(C)OC(C(O)(c2ccccc2)c2ccccc2)C(C(O)(c2ccccc2)c2ccccc2)O1` (stereo not drawn), for which the activation is 25.8% [at 11.4 µM].
For `CC(C)NC(=O)CCCn1c(=S)[nH]c2cc3c(cc2c1=O)OCO3`, the Potency result was “inactive”.
Consider `CN1CCC(CNC(=O)c2ccc(-n3c(=O)c(=O)[nH]c4ccccc43)cc2)CC1`, for which the Potency entry was “inactive”.
On to `CC1=CC(C)(C)N(C(=O)CSc2nnc(-c3ccccc3)o2)c2ccc(C)cc21`, for which the Potency is 2 µM (active).
As for `CCC[C@H]1C(=O)N2C(N(C)C)=Nc3ccc(C)cc3N2C1=O`, the Potency result was “inactive”.
Regarding `COC(=O)CSC1=C(C#N)C(c2ccccc2OC)C(C(=O)OC)C(=O)N1` (stereo not drawn), the activation is -3.31% [at 11.4 µM].
Consider `COc1ccc(OC)c(C(=O)c2coc3ccc(OC)cc23)c1`, for which the Potency is 10 µM (active).
For the compound `O=C(O)COc1c(Cl)cc(Cl)c2cccnc12`, the activation was 14.2% [at 11.4 µM].
On to `Cc1cccc(C(=O)O)c1[N+](=O)[O-]`, for which the Potency result is “inactive”.
The same measure, in the same setting: the same measure for `CCS(=O)(=O)N1CCN(C(=O)c2cccs2)CC1`: “inactive”.
In the case of `COc1ccc2c(c1)C(C)=CC(C)(C)N2C(=O)CNCc1ccc2c(c1)OCO2`, the Potency was 25.1 µM (active).
Still for that read-out and setting: as for `Cc1ccc(C)c(N2CCN(C(=O)CCc3nc4ccccc4[nH]3)CC2)c1`, the entry is “inactive”; as for `COc1ccc(CCn2nnnc2C(c2ccccc2)N2CCN(C)CC2)cc1OC` (stereo not drawn), “inactive”.
On to `O=C1OCCC=C1[C@@H](O)CCc1ccccc1`, for which the activation is -4.2% [at 11.4 µM].
As to `Brc1cc(Br)c(Oc2cc(Br)c(Br)cc2Br)cc1Br`, the Potency result is “inactive”.
